Laboratory results taken from PubChem BioAssay (NCATS).
Several values for one entry are separate records, joined by “and”; a condition that tells them apart may be missing. Equal entries are not always repeated. Records with an inconclusive call do not appear. Entries that show only a call come without a potency. Activity calls are given as the source filed them. Unless noted, calls follow the shape of the dose curve; as a rule, active = well fitted curve in the direction sought with a large enough effect; inconclusive = small, poorly fitted or top-dose-only effect, or another doubt; inactive = no such curve, though single readings can be large; an effect the other way counts as inactive or inconclusive. Non-standard residues stand in square brackets, D forms with d. Residues, ends and D or L forms follow the SMILES beside them. Peptide text beside a SMILES is read from it. *: point of attachment. Sta = CC(C)C[C@H](N)[C@@H](O)CC(=O)O; Isovaleryl = CC(C)CC(=O)*

Assays:
[1] = Primary qHTS for small molecule stabilizers of the endoplasmic reticulum resident proteome: Secreted ER Calcium Modulated Protein (SERCaMP) assay (AID 1508630)
Procedure, shortened: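 GLuc-SERCaMP-expressing SH-SY5Y cells, pretreated 16 h with compound, are challenged with thapsigargin to empty ER calcium stores; after 4 h, coelenterazine is added directly to the medium and luminescence is imaged.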

[2] = A High-Content qHTS Against Drug Library for the Identification of Small Molecules that Inhibit DYT1 Early Onset Primary Dystonia-Associated Cell Pathology (AID 1645839; calls by dose curve; also: potency is read from the fitted curve at half-maximal effect)
Procedure, shortened: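 In this high-content image screen, delE TorsinA mislocalization in inducible Flp-In 293 cells is scored as %pathology, with cell count serving as the counterscreen. Compound exposure lasts 48 h under tetracycline induction in reduced-serum medium.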

[3] = target: Cytochrome P450 2D6 (Homo sapiens) (UniProt P10635); assay: Cytochrome P450 family 2 subfamily D member 6 (CYP2D6) small molecule antagonists: luciferase biochemical (cell-free) qHTS assay (AID 1645840; active = well fitted curve in the direction sought with a large enough effect in the repeat runs; an effect the other way counts as inactive or inconclusive; also: nearly all actives have a fitted effect of over 55% in size; also: potency is read from the fitted curve at half-maximal effect)
Chain of Cytochrome P450 2D6 (Homo sapiens) (P10635 whole entry, looked up): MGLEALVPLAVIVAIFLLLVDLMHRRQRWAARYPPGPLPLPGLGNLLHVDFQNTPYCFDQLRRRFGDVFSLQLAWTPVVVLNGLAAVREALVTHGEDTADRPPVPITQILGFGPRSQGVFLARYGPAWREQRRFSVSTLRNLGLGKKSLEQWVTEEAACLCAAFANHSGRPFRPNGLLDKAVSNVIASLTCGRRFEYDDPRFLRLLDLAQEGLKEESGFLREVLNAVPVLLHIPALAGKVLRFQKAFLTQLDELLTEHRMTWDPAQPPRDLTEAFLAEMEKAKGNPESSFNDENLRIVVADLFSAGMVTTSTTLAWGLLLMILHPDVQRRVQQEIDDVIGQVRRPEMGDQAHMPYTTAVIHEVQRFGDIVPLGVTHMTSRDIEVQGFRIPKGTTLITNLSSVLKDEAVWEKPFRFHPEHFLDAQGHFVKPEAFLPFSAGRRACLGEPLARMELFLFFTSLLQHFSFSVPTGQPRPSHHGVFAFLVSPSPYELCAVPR
Procedure, shortened: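 P450-Glo luminescent screen: recombinant CYP2D6 enzyme–proluciferin substrate mix preincubated with compound 10 min at room temperature, then NADPH regeneration added for 1 h at room temperature. Detection reagent added for 20 min; luciferin light read as relative luminescence units.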

[4] = target: Cytochrome P450 3A4 (Homo sapiens) (UniProt P08684); assay: Cytochrome P450 family 3 subfamily A member 4 (CYP3A4) small molecule antagonists: luciferase qHTS assay (AID 1645841; active = well fitted curve in the direction sought with a large enough effect in the repeat runs; an effect the other way counts as inactive or inconclusive; also: nearly all actives have a fitted effect of over 45% in size)
Chain of Cytochrome P450 3A4 (Homo sapiens) (P08684 whole entry, looked up): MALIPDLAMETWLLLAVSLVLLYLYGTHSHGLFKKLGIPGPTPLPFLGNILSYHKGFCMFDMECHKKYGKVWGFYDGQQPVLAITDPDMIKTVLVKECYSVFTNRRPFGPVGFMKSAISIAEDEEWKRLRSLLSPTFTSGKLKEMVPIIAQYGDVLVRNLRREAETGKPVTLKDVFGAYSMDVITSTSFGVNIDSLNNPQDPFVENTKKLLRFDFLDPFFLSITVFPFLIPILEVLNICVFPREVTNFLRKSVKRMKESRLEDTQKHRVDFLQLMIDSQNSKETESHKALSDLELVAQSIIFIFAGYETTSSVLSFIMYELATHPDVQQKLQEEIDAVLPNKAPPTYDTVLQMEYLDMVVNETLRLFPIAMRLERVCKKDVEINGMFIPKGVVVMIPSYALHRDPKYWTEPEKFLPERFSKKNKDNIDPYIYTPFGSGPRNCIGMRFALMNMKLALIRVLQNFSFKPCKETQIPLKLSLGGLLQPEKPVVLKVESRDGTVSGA
Procedure, shortened: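 Luminescent CYP3A4 activity readout: compounds plus enzyme-substrate mix 10 min at room temperature, reaction started with NADPH regenerating system for 1 h, stopped with detection reagent, read after 20 min. Ketoconazole served as control.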

[5] = target: Cytochrome P450 2C9 (Homo sapiens) (UniProt P11712); assay: Cytochrome P450 family 2 subfamily C member 9 (CYP2C9) small molecule antagonists: luciferase biochemical (cell-free) qHTS assay (AID 1645842; active = well fitted curve in the direction sought with a large enough effect in the repeat runs; an effect the other way counts as inactive or inconclusive; also: nearly all actives have a fitted effect of over 55% in size; also: potency is read from the fitted curve at half-maximal effect)
Chain of Cytochrome P450 2C9 (Homo sapiens) (P11712 whole entry, looked up): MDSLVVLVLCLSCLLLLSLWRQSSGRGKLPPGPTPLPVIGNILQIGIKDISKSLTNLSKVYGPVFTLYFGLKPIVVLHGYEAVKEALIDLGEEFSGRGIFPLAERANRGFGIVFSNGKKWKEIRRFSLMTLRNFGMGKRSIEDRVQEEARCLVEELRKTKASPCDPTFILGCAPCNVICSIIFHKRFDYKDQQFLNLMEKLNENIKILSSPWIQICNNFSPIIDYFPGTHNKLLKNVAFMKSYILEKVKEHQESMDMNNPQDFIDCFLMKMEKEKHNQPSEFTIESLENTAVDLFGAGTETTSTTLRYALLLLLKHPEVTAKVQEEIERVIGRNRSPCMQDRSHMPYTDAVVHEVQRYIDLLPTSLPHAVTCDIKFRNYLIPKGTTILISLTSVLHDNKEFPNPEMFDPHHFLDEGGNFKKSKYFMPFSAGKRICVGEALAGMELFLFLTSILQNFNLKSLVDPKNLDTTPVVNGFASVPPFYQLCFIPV
Procedure, shortened: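 Luminescence, after 20 min with luciferin detection reagent, reflected CYP2C9 turnover during a 1 h NADPH-driven reaction at 37C. Enzyme-substrate mix contained 0.4% bovine serum albumin and was preincubated with compound 10 min at room temperature.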

[6] = target: N-terminal Xaa-Pro-Lys N-methyltransferase 1 (Homo sapiens) (UniProt Q9BV86); assay: Confirmatory qHTS for Inhibitors of N-terminal methyltransferase 1 (NTMT1): MTaseGlo Assay (AID 1645874); also: potency is read from the fitted curve at half-maximal effect; nearly all actives have a fitted effect of over 65% in size
Chain of N-terminal Xaa-Pro-Lys N-methyltransferase 1 (Homo sapiens) (Q9BV86 whole entry, looked up): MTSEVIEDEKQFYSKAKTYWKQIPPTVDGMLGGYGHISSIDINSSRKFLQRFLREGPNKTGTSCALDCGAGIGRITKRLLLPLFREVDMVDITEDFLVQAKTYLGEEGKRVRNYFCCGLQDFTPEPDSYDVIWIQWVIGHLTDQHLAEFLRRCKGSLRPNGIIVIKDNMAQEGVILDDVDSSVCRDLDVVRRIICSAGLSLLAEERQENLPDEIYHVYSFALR
Procedure, shortened: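 Preincubation of NTMT1 (125 nM) plus SAM (100 uM) with test compounds lasted 15 min; methylation of 1 uM SPKRIA then proceeded 30 min in the dark at room temperature. Luciferase signal reported SAH produced.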

Structure (SMILES) | Potency [1] | Potency [2] | Potency [3] | outcome [4] | Potency [5] | Potency [6]
Cc1ccc(C)c(OCCCC(C)(C)C(=O)O)c1 | inactive | inactive | inactive | inactive |  | 
CCC[C@@H]1C[C@@H](C(=O)N[C@@H]([C@H]2O[C@H](SC)[C@H](O)[C@@H](O)[C@H]2O)[C@@H](C)O)N(C)C1 | inactive | inactive | inactive | inactive |  | 
CC(C)[C@H](N)C(=O)OCCOCn1cnc2c(=O)[nH]c(N)nc21 | inactive | inactive | inactive |  |  | 
CCCOc1ccc2nc(NC(=O)OC)[nH]c2c1 | inactive | inactive | inactive |  | inactive | 
CN(c1nccc(=O)[nH]1)C1CCN(c2nc3ccccc3n2Cc2ccc(F)cc2)CC1 | inactive | inactive | 12.3 µM (active) |  |  | 
CC1=C(C(=O)O)N2C(=O)[C@@H](NC(=O)[C@H](N)C3=CCC=CC3)[C@H]2SC1 | inactive | inactive | inactive |  | inactive | 
Nc1cc(C(Cl)=C(Cl)Cl)c(S(N)(=O)=O)cc1S(N)(=O)=O | inactive | inactive | inactive |  |  | 
O=C(OC1C[C@H]2CC[C@@H](C1)[N+]21CCCC1)C(O)(c1ccccc1)c1ccccc1 (stereo not given in full) | inactive | inactive | 6.17 µM (active) | inactive |  | 
O=C(O)c1cccnc1Nc1cccc(C(F)(F)F)c1 | inactive | inactive | inactive |  |  | 
COc1cc2c(N3CCN(C(=O)Nc4ccc(OC(C)C)cc4)CC3)ncnc2cc1OCCCN1CCCCC1 | inactive | inactive | 12.3 µM (active) |  | inactive | 
CCCCc1ccc2nc(NC(=O)OC)[nH]c2c1 | inactive | inactive |  |  |  | 
NC(=O)Cc1cccc(C(=O)c2ccccc2)c1N | inactive | inactive | inactive |  | inactive | 
CN(C)C(=O)COC(=O)Cc1ccc(OC(=O)c2ccc(N=C(N)N)cc2)cc1 | inactive | inactive | inactive |  |  | 
CC(S)C(=O)NCC(=O)O (stereo not given) | inactive | inactive | inactive |  | inactive | 
CC(C)c1ccc2oc3nc(N)c(C(=O)O)cc3c(=O)c2c1 | inactive | inactive | 13.8 µM (active) |  |  | 
Cc1cc(=O)oc2cc(O)ccc12 | inactive | inactive | inactive |  |  | 

Structure (SMILES) | Potency [1] | Potency [2] | Potency [3] | outcome [4] | Potency [5] | Potency [6]
O=C(O)CCNC(=O)c1ccc(N=Nc2ccc(O)c(C(=O)O)c2)cc1 | inactive | inactive | inactive |  |  | 
N=C(N)c1ccc2cc(OC(=O)c3ccc(N=C(N)N)cc3)ccc2c1 | inactive | inactive | inactive |  |  | 
COC(=O)[C@H](Cc1ccccc1)NC(=O)[C@@H](N)CC(=O)O (H-Asp-Phe-OMe) | inactive | inactive | inactive |  |  | 
Cc1nc2n(c(=O)c1CCN1CCC(c3noc4cc(F)ccc34)CC1)CCCC2 | inactive | inactive | 2.75 µM (active) |  |  | 
Nc1ncn([C@H]2C[C@H](O)[C@@H](CO)O2)c(=O)n1 | inactive | inactive | inactive |  |  | 
CCCCC(CC)COC(=O)C(C#N)=C(c1ccccc1)c1ccccc1 (stereo not given) | inactive | inactive | 1.23 µM (active) and 3.38 µM (active) |  |  | 
Clc1ccc(C(Cn2ccnc2)OCc2ccc(Sc3ccccc3)cc2)c(Cl)c1 (stereo not given) | inactive | inactive | 0.155 µM (active) |  | 2.75 µM (active) | 
Cc1cc2cc3c(C)cc(=O)oc3c(C)c2o1 | inactive | inactive | inactive |  | inactive | 
Nc1cccc2c1CN(C1CCC(=O)NC1=O)C2=O (stereo not given) | inactive | inactive |  |  |  | 
CC(C)CC(=O)N[C@H](C(=O)N[C@H](C(=O)N[C@@H](CC(C)C)[C@@H](O)CC(=O)N[C@@H](C)C(=O)N[C@@H](CC(C)C)[C@@H](O)CC(=O)O)C(C)C)C(C)C (Isovaleryl-VV[Sta]A[Sta]-OH) | inactive | inactive | inactive |  |  | 
CC(C)C[C@H](NC(=O)[C@H](Cc1ccccc1)NC(=O)c1cnccn1)B(O)O | inactive | inactive | inactive |  | inactive | 
Cc1c(OCC(F)(F)F)ccnc1CS(=O)c1nc2ccccc2[nH]1 (stereo not given) | inactive | inactive | 389 nM (active) and 1.07 µM (active) |  |  | 
COc1cc(Nc2c(C#N)cnc3cc(OCCCN4CCN(C)CC4)c(OC)cc23)c(Cl)cc1Cl | inactive | 10 µM (active) | inactive | inactive | inactive | 15.8 µM (active)
Cc1cc(C2CCCCC2)n(O)c(=O)c1 | inactive |  | inactive |  |  | 
CCCCN(CCCC)CCC(O)c1cc2c(Cl)cc(Cl)cc2c2cc(C(F)(F)F)ccc12 (stereo not given) | inactive |  | 0.55 µM (active) |  |  | 
Nc1nc(Cl)nc2c1ncn2[C@H]1C[C@H](O)[C@@H](CO)O1 | inactive |  | inactive |  |  | 
